Measurements as given in PubChem BioAssay (NCATS).
Inconclusive results are not listed. Calls of active or inactive are those of the source. Unless noted, calls come from the whole dose curve; as a rule, active = well fitted curve in the direction sought with a large enough effect; inconclusive = small, poorly fitted or top-dose-only effect, or another doubt; inactive = no such curve, though single readings can be large; an effect the other way counts as inactive or inconclusive.

What was measured:
[1] = Quantitative High-Throughput drug screen in 47 multiple myeloma cell lines against the NCATS MIPE library collection: VP6_DJ cell viability assay (AID 1919867); note: potency is the fitted concentration of half-maximal effect; nearly all actives have a fitted effect of over 40% in size
Method in brief: (§1)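 Readout: median RLU from CellTiter-Glo after 5 min at room temperature. Preceding step was 48 h drug treatment of 500 cells/well at 37 °C, 5% CO2, with DMSO-only and media-only control wells.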

[2] = Quantitative High-Throughput drug screen in 47 multiple myeloma cell lines against the NCATS MIPE library collection: PE2_PLB cell viability assay (AID 1919869); note: nearly all actives have a fitted effect of over 35% in size; note: potency is the fitted concentration of half-maximal effect
Method in brief: as §1

[3] = Quantitative High-Throughput drug screen in 47 multiple myeloma cell lines against the NCATS MIPE library collection: PCM6_Riken cell viability assay (AID 1919870); note: potency is the fitted concentration of half-maximal effect; nearly all actives have a fitted effect of over 30% in size
Method in brief: as §1

[4] = Quantitative High-Throughput drug screen in 47 multiple myeloma cell lines against the NCATS MIPE library collection: RPMI8226_ATCC cell viability assay (AID 1919871); note: potency is the fitted concentration of half-maximal effect; nearly all actives have a fitted effect of over 30% in size
Method in brief: as §1

[5] = Quantitative High-Throughput drug screen in 47 multiple myeloma cell lines against the NCATS MIPE library collection: KMS28BM_JCRB cell viability assay (AID 1919874); note: potency is the fitted concentration of half-maximal effect; nearly all actives have a fitted effect of over 35% in size
Method in brief: as §1

[6] = qHTS drug screen for cell cycle checkpoint inhibitors in PARPi-resistant BRCA-mutant ovarian cancer cell lines. (AID 1963452; calls by dose curve); conditions: PEO1/OlaR viability, CellTiter-Glo luminescence, 96 h, stronger effect = lower value
Method in brief: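 PEO1, PEO4 and PEO1/OlaR ovarian cancer cells, 600 per well, exposed 96 h at 37C to a dilution series. Viability read by CellTiter-Glo luminescence, normalized to DMSO and empty wells; activity summarized as Z-AUC.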

[7] = qHTS profiling for inhibitors of Plasmodium falciparum proliferation (AID 504749); note: nearly all actives have a fitted effect of over 60% in size; note: potency is the fitted concentration of half-maximal effect;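 for activity, negative = inhibition: 0% = DMSO vehicle and full inhibition = artemisinin control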; conditions: P. falciparum in erythrocytes, SYBR Green DNA, 72 h; at 28.7 µM (top of the series); parasite line A
Method in brief: (§2)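 Fluorescence of SYBR Green-bound parasite DNA, read at 485/535 nm, served as the growth measure. Infected erythrocytes were cultured with compound 72 h; artemisinin (0.29 uM) and DMSO wells defined the normalization range.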

3D7 = experiment: as above; conditions: P. falciparum in erythrocytes, SYBR Green DNA, 72 h; series mostly up to 28.7 µM
Method in brief: as §2

7G8 = experiment: as above; conditions: P. falciparum in erythrocytes, SYBR Green DNA, 72 h; series mostly up to 28.7 µM
Method in brief: as §2

AA1029 = experiment: as above; conditions: P. falciparum in erythrocytes, SYBR Green DNA, 72 h; series mostly up to 28.7 µM
Method in brief: as §2

AS120 = experiment: as above; conditions: P. falciparum in erythrocytes, SYBR Green DNA, 72 h; series mostly up to 28.7 µM
Method in brief: as §2

ATS95 = experiment: as above; conditions: P. falciparum in erythrocytes, SYBR Green DNA, 72 h; series mostly up to 28.7 µM
Method in brief: as §2

C2A = experiment: as above; conditions: P. falciparum in erythrocytes, SYBR Green DNA, 72 h; series mostly up to 28.7 µM
Method in brief: as §2

CP185 = experiment: as above; conditions: P. falciparum in erythrocytes, SYBR Green DNA, 72 h; series mostly up to 28.7 µM
Method in brief: as §2

CP191 = experiment: as above; conditions: P. falciparum in erythrocytes, SYBR Green DNA, 72 h; series mostly up to 28.7 µM
Method in brief: as §2

[8] = Quantitative High-Throughput drug screen in 47 multiple myeloma cell lines against the NCATS MIPE library collection: KMS11_JCRBsus cell viability assay (AID 1919873); note: potency is the fitted concentration of half-maximal effect; nearly all actives have a fitted effect of over 50% in size
Method in brief: as §1

[9] = Quantitative High-Throughput drug screen in 47 multiple myeloma cell lines against the NCATS MIPE library collection: OPM2_DSMZ cell viability assay (AID 1919872); note: nearly all actives have a fitted effect of over 30% in size; note: potency is the fitted concentration of half-maximal effect
Method in brief: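 Luminescent ATP measurement with CellTiter-Glo gives viability, scaled between DMSO-only wells (100%) and media-only wells (0%). Cells, 500 per well, faced library compounds for 48 hours at 37C.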

[10] = qHTS for identification of novel therapeutic agents for treatment of microphthalmiaassociated transcription factor (MiT) renal cell carcinoma (RCC) (AID 1963991; calls by dose curve; note: potency is the fitted concentration of half-maximal effect); conditions: CellTiter-Glo, 48 h; for z-score: stronger effect = lower value
Method in brief: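 Curves over 11 concentrations were fitted to CellTiter-Glo luminescence, scaled between empty wells (0%) and DMSO (100%) viability. Cells were UOK109, UOK124 and UOK145 TFE3-fusion RCC lines at 500/well, exposed 48 hours at 37 C.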

[11] = measured here: PEO1 parental Z-AUC
[12] = TFE3-RCC UOK109 viability, measured here: UOK109 Z-AUC
[13] = TFE3-RCC viability, measured here: UOK124 Z-AUC
[14] = TFE3-RCC viability, measured here: UOK145 Z-AUC

SMILES: COc1cc(C(=O)NS(=O)(=O)c2ccccc2C)ccc1Cc1cn(C)c2ccc(NC(=O)OC3CCCC3)cc12
- Potency [1]: 16.6 µM (active)
- Potency [2]: 13.2 µM (active)
- Potency [3]: 13.2 µM (active)
- Potency [4]: 20.9 µM (active)
- Potency [5]: 16.6 µM (active)
- Z-AUC [6]: 1.83 (inactive)
- Z-AUC [6, 11]: 1.16
- Z-AUC ([6]; measured here: PEO4 Z-AUC): 1.3
- activity, negative = inhibition [7]: -4.29% (inactive)
- Potency (3D7): inactive
- Potency (7G8): 12.6 µM (active)
- Potency (AA1029): inactive
- Potency (AS120): inactive
- Potency (ATS95): inactive
- Potency (C2A): inactive
- Potency (CP185): inactive
- Potency (CP191): inactive

SMILES: COc1cc(C(=O)N2CCC(N3CCN(C)CC3)CC2)ccc1Nc1ncc2c(n1)N(C)c1ccccc1C(=O)N2C
- Potency [1]: 1.18 µM (active)
- Potency [2]: 5.26 µM (active)
- Potency [3]: 14.8 µM (active)
- Potency [4]: 10.5 µM (active)
- Potency [5]: 3.32 µM (active)
- Z-AUC [6]: -0.667 (inactive)
- Z-AUC [6, 11]: -0.239
- Z-AUC ([6]; measured here: PEO4 Z-AUC): -1.55

SMILES: COc1cc2ncn(-c3cc(OCc4ccccc4C(F)(F)F)c(C(N)=O)s3)c2cc1OC
- Potency [1]: 18.7 µM (active)
- Potency [2]: 18.7 µM (active)
- Potency [3]: 5.9 µM (active)
- Potency [4]: 5.26 µM (active)
- Potency [8]: 0.296 µM (active)
- Potency [5]: 0.526 µM (active)
- Z-AUC [6]: -1.24 (inactive)
- Z-AUC [6, 11]: -0.678
- Z-AUC ([6]; measured here: PEO4 Z-AUC): -1.55

SMILES: O=C(C=Cc1cccc(S(=O)(=O)Nc2ccccc2)c1)NO
- Potency [1]: 0.855 µM (active)
- Potency [2]: 3.82 µM (active)
- Potency [3]: 2.41 µM (active)
- Potency [4]: 3.4 µM (active)
- Potency [8]: 1.21 µM (active)
- Potency [5]: 1.36 µM (active)

SMILES: O=C(O)c1ccc2cc(-c3ccc(O)c(C45CC6CC(CC(C6)C4)C5)c3)ccc2c1
- Potency [1]: 13.2 µM (active)
- Potency [2]: 1.48 µM (active)
- Potency [3]: 16.6 µM (active)
- Potency [4]: 11.8 µM (active)
- Potency [8]: 1.48 µM (active)
- Potency [5]: 1.32 µM (active)
- Z-AUC [6]: -0.815 (inactive)
- Z-AUC [6, 11]: -1.55
- Z-AUC ([6]; measured here: PEO4 Z-AUC): -1.16

SMILES: CC(C)c1noc(N2CCC(COc3ccc(-c4ccc(S(C)(=O)=O)cc4)nc3)CC2)n1
- Potency [1]: 7.43 µM (active)
- Potency [2]: inactive
- Potency [3]: 4.69 µM (active)
- Potency [9]: inactive
- Potency [8]: 1.18 µM (active)
- Z-AUC [6]: -0.00574 (inactive)
- Z-AUC [6, 11]: -0.198
- Z-AUC ([6]; measured here: PEO4 Z-AUC): 1.01
- z-score [10, 12]: 0.525
- z-score [10, 13]: 0.308
- z-score [10, 14]: 0.324

SMILES: COc1cc2c(Oc3ccc4[nH]c(C)cc4c3F)ncnc2cc1OCCCN1CCCC1
- Potency [1]: 4.69 µM (active)
- Potency [2]: 13.2 µM (active)
- Potency [3]: 2.35 µM (active)
- Potency [8]: 2.96 µM (active)
- Potency [5]: 16.6 µM (active)
- Z-AUC [6]: -0.035 (inactive)
- Z-AUC [6, 11]: 0.995
- Z-AUC ([6]; measured here: PEO4 Z-AUC): 0.0837

SMILES: CC(C)c1cnn2c(NCc3ccccc3)cc(N[C@@H](CO)[C@H](O)CO)nc12
- Potency [1]: 0.187 µM (active)
- Potency [2]: 0.235 µM (active)
- Potency [3]: 0.0935 µM (active)
- Potency [9]: 0.332 µM (active)
- Potency [8]: 0.148 µM (active)
- Potency [5]: 0.296 µM (active)
- Z-AUC [6]: -1.87 (inactive)
- Z-AUC [6, 11]: -1.92
- Z-AUC ([6]; measured here: PEO4 Z-AUC): -1.77

SMILES: CC(=O)c1c(C)c2cnc(Nc3ccc(N4CCNCC4)cn3)nc2n(C2CCCC2)c1=O
- Potency [1]: 18.7 µM (active)
- Potency [2]: 18.7 µM (active)
- Potency [3]: 5.9 µM (active)
- Potency [4]: 2.09 µM (active)
- Potency [8]: 20.9 µM (active)
- Potency [5]: 23.5 µM (active)

SMILES: CCN(CC)CCNC(=O)c1ccc2nc(-c3ccccc3)c(-c3ccc(CN4CCC(n5c(=O)[nH]c6ccccc65)CC4)cc3)nc2c1
- Potency [1]: 0.372 µM (active)
- Potency [2]: 1.05 µM (active)
- Potency [3]: 0.332 µM (active)
- Potency [4]: 20.9 µM (active)
- Potency [8]: 2.35 µM (active)
- Potency [5]: 16.6 µM (active)
- Z-AUC [6]: -1.13 (inactive)
- Z-AUC [6, 11]: -1.23
- Z-AUC ([6]; measured here: PEO4 Z-AUC): -1.53

SMILES: COC(=O)Nc1ccc(-c2nc(N3CCOCC3)c3cnn(C4CCN(Cc5cccnc5)CC4)c3n2)cc1
- Potency [1]: 0.0469 µM (active)
- Potency [2]: 0.0469 µM (active)
- Potency [3]: 0.526 µM (active)
- Potency [9]: 0.296 µM (active)
- Potency [8]: 0.0296 µM (active)
- Potency [5]: 0.418 µM (active)
- Z-AUC [6]: -0.964 (inactive)
- Z-AUC [6, 11]: -0.853
- Z-AUC ([6]; measured here: PEO4 Z-AUC): -0.944

SMILES: Nc1nc(Nc2ccc(S(N)(=O)=O)cc2)nn1C(=O)c1c(F)cccc1F
- Potency [1]: 5.26 µM (active)
- Potency [2]: 3.32 µM (active)
- Potency [3]: 1.87 µM (active)
- Potency [4]: 18.7 µM (active)
- Potency [8]: 7.43 µM (active)
- Potency [5]: 6.62 µM (active)
- Z-AUC [6]: 0.423 (inactive)
- Z-AUC [6, 11]: -0.334
- Z-AUC ([6]; measured here: PEO4 Z-AUC): -0.463

SMILES: Fc1cc(-c2cccc3ncc(-c4cnn(C5CCNCC5)c4)nc23)cc(F)c1CN1CCOCC1
- Potency [1]: 9.35 µM (active)
- Potency [2]: 8.33 µM (active)
- Potency [3]: 7.43 µM (active)
- Potency [8]: 9.35 µM (active)
- Potency [5]: 26.4 µM (active)

SMILES: C=CC(=O)Nc1cc2c(Nc3ccc(F)c(Cl)c3)ncnc2cc1C#CC(C)(C)N1CCN(C)CC1
- Potency [1]: 0.833 µM (active)
- Potency [2]: 1.05 µM (active)
- Potency [3]: 0.662 µM (active)
- Potency [9]: 10.5 µM (active)
- Potency [8]: 1.32 µM (active)
- Potency [5]: 0.469 µM (active)
- Z-AUC [6]: -0.203 (inactive)
- Z-AUC [6, 11]: -0.15
- Z-AUC ([6]; measured here: PEO4 Z-AUC): -0.45
- Potency ([10]; TFE3-RCC UOK109 viability, active = Z-AUC below -0.8 in all three lines): 14.8 µM (active)
- z-score [10, 12]: -2.39
- z-score [10, 13]: -1.76
- z-score [10, 14]: -1.33

SMILES: C=CC(=O)Nc1cccc(Oc2nc(Nc3ccc(N4CCN(C)CC4)cc3OC)ncc2Cl)c1
- Potency [1]: 0.0187 µM (active)
- Potency [2]: 0.526 µM (active)
- Potency [3]: 7.43 µM (active)
- Potency [8]: 13.2 µM (active)
- Potency [5]: 20.9 µM (active)
- Z-AUC [6]: -0.915 (inactive)
- Z-AUC [6, 11]: -0.879
- Z-AUC ([6]; measured here: PEO4 Z-AUC): -0.954

SMILES: CCC(=C(c1ccccc1)c1ccc(OCCN(C)C)cc1)c1ccccc1
- Potency [1]: 20.9 µM (active)
- Potency [2]: 26.4 µM (active)
- Potency [3]: 23.5 µM (active)
- Potency [8]: 20.9 µM (active)
- Potency [5]: 20.9 µM (active)

SMILES: Clc1ccc2ncc(-c3cccc(NC4CNC4)n3)n2c1
- Potency [1]: 16.6 µM (active)
- Potency [2]: 16.6 µM (active)
- Potency [3]: 18.7 µM (active)
- Potency [4]: 20.9 µM (active)
- Potency [8]: 20.9 µM (active)
- Z-AUC [6]: -0.578 (inactive)
- Z-AUC [6, 11]: 0.128
- Z-AUC ([6]; measured here: PEO4 Z-AUC): -0.613
